# According to PMC5540273 (PLoS ONE, 2017):
# Assays:
# Conditions in all cases: concentration: 1 μM, replicates: in singlicate; n = 1
# CTK = tested on: T1, CTK
# T1 construct: gene MATK
# DAPK1 = tested on: DAPK1
# DAPK2 = tested on: DAPK2
# DAPK3 = tested on: DAPK3
# DCAMKL1 = tested on: T2, DCAMKL1
# T2 construct: gene DCLK1
# DCAMKL2 = tested on: T3, DCAMKL2
# T3 construct: gene DCLK2
# DCAMKL3 = tested on: T4, DCAMKL3
# T4 construct: gene DCLK3
# DDR1 = tested on: DDR1
# DDR2 = tested on: DDR2
# DLK = tested on: T5, DLK
# T5 construct: gene MAP3K12
# 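Note: KINOMEscan kinase panel screen.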
smiles,measurement,setting,value
Cc1nccc(-c2c(-c3ccc(F)cc3)ncn2CCCN2CCOCC2)n1.Cl [SB-282975],%Inh,CTK,0%
same,%Inh,DAPK1,0%
same,%Inh,DAPK2,99.3%
same,%Inh,DAPK3,0%
same,%Inh,DCAMKL1,0%
same,%Inh,DCAMKL2,2%
same,%Inh,DCAMKL3,3%
same,%Inh,DDR1,0%
same,%Inh,DDR2,0%
same,%Inh,DLK,0%
CCCCc1nn2ncccc2c1-c1ccnc(NC2CC2)n1 [GW684374],%Inh,CTK,0%
same,%Inh,DAPK1,20%
same,%Inh,DAPK2,0%
same,%Inh,DAPK3,12%
same,%Inh,DCAMKL1,0%
same,%Inh,DCAMKL2,0%
same,%Inh,DCAMKL3,0%
same,%Inh,DDR1,67%
same,%Inh,DDR2,23%
same,%Inh,DLK,35%
O=c1cc(N2CCOCC2)nc2n(Cc3ccccc3F)ccn12 [GSK2297428],%Inh,CTK,0%
same,%Inh,DAPK1,0%
same,%Inh,DAPK2,0%
same,%Inh,DAPK3,13%
same,%Inh,DCAMKL1,57%
same,%Inh,DCAMKL2,0%
same,%Inh,DCAMKL3,3%
same,%Inh,DDR1,10%
same,%Inh,DDR2,0%
same,%Inh,DLK,0%
Cl.Cl.Cl.N#Cc1ccc(CCNc2nccc(-c3cccc(CN4CCNCC4)c3)n2)cc1 [GSK2137462],%Inh,CTK,2%
same,%Inh,DAPK1,28%
same,%Inh,DAPK2,19%
same,%Inh,DAPK3,75%
same,%Inh,DCAMKL1,14%
same,%Inh,DCAMKL2,0%
same,%Inh,DCAMKL3,0%
same,%Inh,DDR1,0%
same,%Inh,DDR2,0%
same,%Inh,DLK,0%
Cc1ccccc1Cn1ccn2c(=O)cc(N3CCOCC3)nc12 [GSK2269905],%Inh,CTK,0%
same,%Inh,DAPK1,0%
same,%Inh,DAPK2,0%
same,%Inh,DAPK3,0%
same,%Inh,DCAMKL1,0%
same,%Inh,DCAMKL2,7%
same,%Inh,DCAMKL3,4%
same,%Inh,DDR1,0%
same,%Inh,DDR2,0%
same,%Inh,DLK,0%
Nc1cccc(-c2ccc3c(N)n[nH]c3c2)n1 [GSK2192730],%Inh,CTK,0%
same,%Inh,DAPK1,27%
same,%Inh,DAPK2,2%
same,%Inh,DAPK3,28%
same,%Inh,DCAMKL1,0%
same,%Inh,DCAMKL2,0%
same,%Inh,DCAMKL3,0%
same,%Inh,DDR1,0%
same,%Inh,DDR2,0%
same,%Inh,DLK,0%
O=C(Nc1n[nH]c2nc(-c3cccs3)c(Br)cc12)C1CC1 [SB-735297],%Inh,CTK,13%
same,%Inh,DAPK1,0%
same,%Inh,DAPK2,0%
same,%Inh,DAPK3,0%
same,%Inh,DCAMKL1,0%
same,%Inh,DCAMKL2,0%
same,%Inh,DCAMKL3,0%
same,%Inh,DDR1,0%
same,%Inh,DDR2,0%
same,%Inh,DLK,0%
COc1cccc(C2=C(Nc3cc(Cl)c(O)c(Cl)c3)C(=O)NC2=O)c1 [SB-390767],%Inh,CTK,10%
same,%Inh,DAPK1,0%
same,%Inh,DAPK2,0%
same,%Inh,DAPK3,17%
same,%Inh,DCAMKL1,11%
same,%Inh,DCAMKL2,0%
same,%Inh,DCAMKL3,26%
same,%Inh,DDR1,96.1%
same,%Inh,DDR2,18%
same,%Inh,DLK,0%
O=C(Nc1n[nH]c2nc(-c3cccs3)c(Br)cc12)C1CCCC1 [SB-743341],%Inh,CTK,49%
same,%Inh,DAPK1,0%
same,%Inh,DAPK2,3%
same,%Inh,DAPK3,3%
same,%Inh,DCAMKL1,0%
same,%Inh,DCAMKL2,7%
same,%Inh,DCAMKL3,22%
same,%Inh,DDR1,27%
same,%Inh,DDR2,0%
same,%Inh,DLK,0%
O=c1cc(N2CCOCC2)nc2n(Cc3cccc(Cl)c3Cl)c3ccccc3n12 [GSK2299009],%Inh,CTK,0%
same,%Inh,DAPK1,13%
same,%Inh,DAPK2,0%
same,%Inh,DAPK3,11%
same,%Inh,DCAMKL1,12%
same,%Inh,DCAMKL2,7%
same,%Inh,DCAMKL3,10%
same,%Inh,DDR1,22%
same,%Inh,DDR2,0%
same,%Inh,DLK,0%
COc1ccc(Nc2nccc(N3CCC(NC(=O)C(C)c4ccc(Cl)cc4)C3)n2)cc1 (centres unmarked) [GSK1379735],%Inh,CTK,4%
same,%Inh,DAPK1,0%
same,%Inh,DAPK2,0%
same,%Inh,DAPK3,0%
same,%Inh,DCAMKL1,0%
same,%Inh,DCAMKL2,6%
same,%Inh,DCAMKL3,29%
same,%Inh,DDR1,28%
same,%Inh,DDR2,16%
same,%Inh,DLK,13%
COC(=O)C(Cc1ccccc1)NC(=O)NC1CCN(c2ccnc(Nc3ccc(F)cc3)n2)C1 (centres unmarked) [GSK1379714],%Inh,CTK,0%
same,%Inh,DAPK1,25%
same,%Inh,DAPK2,12%
same,%Inh,DAPK3,28%
same,%Inh,DCAMKL1,7%
same,%Inh,DCAMKL2,0%
same,%Inh,DCAMKL3,8%
same,%Inh,DDR1,75%
same,%Inh,DDR2,47%
same,%Inh,DLK,48%
COc1nccc(-c2c(-c3ccc(F)cc3)ncn2CCCN2CCOCC2)n1 [SB-282852],%Inh,CTK,22%
same,%Inh,DAPK1,5%
same,%Inh,DAPK2,0%
same,%Inh,DAPK3,22%
same,%Inh,DCAMKL1,35%
same,%Inh,DCAMKL2,0%
same,%Inh,DCAMKL3,11%
same,%Inh,DDR1,0%
same,%Inh,DDR2,35%
same,%Inh,DLK,18%
Cn1cncc1C(=O)NC1CCN(c2ccnc(Nc3ccc(F)cc3)n2)C1 (centres unmarked) [GSK1379717],%Inh,CTK,0%
same,%Inh,DAPK1,13%
same,%Inh,DAPK2,0%
same,%Inh,DAPK3,5%
same,%Inh,DCAMKL1,0%
same,%Inh,DCAMKL2,0%
same,%Inh,DCAMKL3,0%
same,%Inh,DDR1,7%
same,%Inh,DDR2,0%
same,%Inh,DLK,0%
COc1ccc(Nc2nccc(NCCNC(=O)Nc3cc(C)ccc3C)n2)cc1 [GSK1379899],%Inh,CTK,4%
same,%Inh,DAPK1,0%
same,%Inh,DAPK2,0%
same,%Inh,DAPK3,0%
same,%Inh,DCAMKL1,0%
same,%Inh,DCAMKL2,0%
same,%Inh,DCAMKL3,0%
same,%Inh,DDR1,9%
same,%Inh,DDR2,0%
same,%Inh,DLK,10%
COC(=O)C(NC(=O)NC1CCN(c2ccnc(Nc3ccc(F)cc3)n2)C1)c1ccccc1 (centres unmarked) [GSK1379712],%Inh,CTK,0%
same,%Inh,DAPK1,15%
same,%Inh,DAPK2,0%
same,%Inh,DAPK3,25%
same,%Inh,DCAMKL1,17%
same,%Inh,DCAMKL2,12%
same,%Inh,DCAMKL3,0%
same,%Inh,DDR1,0%
same,%Inh,DDR2,39%
same,%Inh,DLK,0%
Cc1c(Cn2c3ccccc3n3c(=O)cc(N4CCOCC4)nc23)cccc1C(F)(F)F [GSK2306394],%Inh,CTK,10%
same,%Inh,DAPK1,12%
same,%Inh,DAPK2,4%
same,%Inh,DAPK3,0%
same,%Inh,DCAMKL1,0%
same,%Inh,DCAMKL2,0%
same,%Inh,DCAMKL3,0%
same,%Inh,DDR1,19%
same,%Inh,DDR2,0%
same,%Inh,DLK,0%
